{
  "source": "PubChem BioAssay AID504634",
  "about": "(The Scripps Research Institute Molecular Screening Center, 2011)",
  "note": "About 280 (0.082%) of roughly 340,000 compounds were called active. The sample holds actives, similar compounds and a random draw of the others, so the mix is not that of the screen. A number with no mark means an inactive call. Cut-off read from the data, not from the text of the source: active = inhibition mostly above about 23% (no sharp cut-off); inactive = mostly below about 18%.",
  "data": [
    {"molecular_target": "5-hydroxytryptamine receptor 5A (Homo sapiens) (UniProt P47898)", "sequence (P47898 whole entry, looked up)": "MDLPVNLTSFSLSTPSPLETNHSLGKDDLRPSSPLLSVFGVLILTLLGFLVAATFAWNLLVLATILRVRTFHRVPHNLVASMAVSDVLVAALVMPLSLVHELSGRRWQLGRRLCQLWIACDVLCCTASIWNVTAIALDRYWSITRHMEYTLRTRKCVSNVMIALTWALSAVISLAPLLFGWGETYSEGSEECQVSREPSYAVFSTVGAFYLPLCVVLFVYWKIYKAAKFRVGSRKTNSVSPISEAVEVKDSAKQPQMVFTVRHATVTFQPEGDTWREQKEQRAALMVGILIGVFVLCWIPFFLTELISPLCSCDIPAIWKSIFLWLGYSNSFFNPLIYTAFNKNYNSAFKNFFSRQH", "test": "HTR5A inverse agonists in luminescence cell assay, primary screen, counter-screen for OPRM1-OPRD1 heterodimer inverse agonist project, full-deck HTS (AID 504634);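 note: 0% = cells with DMSO and 100% = no-cell wells with DMSO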", "conditions": "HTR5A cell line, inverse agonism, at 9.3 µM, hits give high values", "values": [
      {"smiles": "CN(CCO)S(=O)(=O)c1ccc2c(c1)C(=O)c1cc(S(=O)(=O)N(C)CCO)ccc1-2", "inhibition": "-0.05%"},
      {"smiles": "CCn1cc(C(=O)NCCCN2CCCCCC2)c(=O)c2cc(S(=O)(=O)N3CCc4ccccc4C3)ccc21", "inhibition": "-11%"},
      {"smiles": "O=C(O)c1ccc(-n2nc(-c3ccccc3)c3ccccc3c2=O)cc1", "inhibition": "0.76%"},
      {"smiles": "NS(=O)(=O)c1ccc(CCNC(=O)c2nc(CS(=O)(=O)c3ccc(Cl)cc3)no2)cc1", "inhibition": "-12.4%"},
      {"smiles": "CN(C)c1ccc(/C=C/C(=O)c2ccc(O)cc2)cc1[N+](=O)[O-]", "inhibition": "5.01%"},
      {"smiles": "COc1ccc(OCc2nnc3n2N=C(c2ccccc2)C(CC(=O)O)S3)cc1", "note": "(configuration not stated)", "inhibition": "-14.6%"},
      {"smiles": "CC(NC(=O)c1cccc2ccccc12)c1ccc2c(c1)CCCC2", "note": "(configuration not stated)", "inhibition": "-1.12%"},
      {"smiles": "CC(C)OC(=O)Cn1nc(C(F)(F)F)c2c1CCCC2", "inhibition": "-22%"},
      {"smiles": "OCCN1CCN(CCO)C1=S", "inhibition": "12.7%"},
      {"smiles": "COc1ccc(N2C(=O)C(CC(=O)Nc3ccc(F)cc3)N(CCc3cccs3)C2=O)cc1", "note": "(configuration not stated)", "inhibition": "6.13%"},
      {"smiles": "Cc1sc2ncn(CC(=O)NCCCC(=O)N3CCN(c4ccccc4F)CC3)c(=O)c2c1C", "inhibition": "1.47%"},
      {"smiles": "CCc1ccc(OCC(=O)N(Cc2ccccc2)C2CCS(=O)(=O)C2)cc1", "note": "(configuration not stated)", "inhibition": "9.5%"},
      {"smiles": "COc1ccccc1C1=CC(=O)CCC1", "inhibition": "2.76%"},
      {"smiles": "CCN(c1ccccc1)S(=O)(=O)c1ccc2[nH]c(=O)[nH]c2c1", "inhibition": "4.19%"},
      {"smiles": "O=C(NCc1ccncc1)C1CCN(C(=O)c2cccc(Cl)c2)CC1", "inhibition": "-13.3%"},
      {"smiles": "CN1CCN(C2=NCCO2)CC1", "inhibition": "13.4%"},
      {"smiles": "O=C(O)c1ccc(NS(=O)(=O)c2cccc3nsnc23)cc1", "inhibition": "-11.7%"},
      {"smiles": "CCOC(=O)c1c(C)[nH]c(C)c1S(=O)(=O)NCCCc1ccco1", "inhibition": "16.2%"},
      {"smiles": "COc1cc(C)nc(N2CCCC(C(=O)NCC(C)C)C2)n1", "note": "(configuration not stated)", "inhibition": "-13.9%"},
      {"smiles": "COn1c(=O)c(=O)n(OC)c2ccccc21", "inhibition": "13.4%"},
      {"smiles": "COc1ccccc1CN(C)C(=O)C1(c2ccc(Cl)cc2)CC1", "inhibition": "21.3%"},
      {"smiles": "COc1cc(N2CCCC2)c(OC)cc1/C=C(/C#N)c1cccc(Br)c1", "inhibition": "0.8%"},
      {"smiles": "COc1ccc(CCNC(=O)COc2cc(C)cc3oc(=O)c(C)c(C)c23)cc1OC", "inhibition": "-41.4%"},
      {"smiles": "Cn1c(N)c(C(=O)COC(=O)c2cnc(Cl)c(Cl)c2)c(=O)n(C)c1=O", "inhibition": "13.4%"},
      {"smiles": "O=C(/C=C/c1ccc(Cl)c([N+](=O)[O-])c1)c1ccc(O)cc1", "inhibition": "25.2% (active)"},
      {"smiles": "NC(=O)c1cc(S(=O)(=O)NCCCc2ccco2)cs1", "inhibition": "1.79%"},
      {"smiles": "Cc1c(-c2ccccc2)cn2c1-c1ccc(C)n1CC2", "inhibition": "-5.32%"},
      {"smiles": "CCNc1nc(NCC)nc(N(C)n2cnnc2)n1", "inhibition": "13%"},
      {"smiles": "O=C(CC1C(=O)NCCN1Cc1ccc(-c2ccccc2)cc1)NCc1ccncc1", "note": "(configuration not stated)", "inhibition": "-12.3%"},
      {"smiles": "C/C=C/C(=O)Nc1ccc(N2CCN(c3ccc(C(F)(F)F)cn3)CC2)nc1", "inhibition": "-13%"},
      {"smiles": "O=C(Nc1ccc2c(c1)C(=O)OC2)Nc1cccc2ccccc12", "inhibition": "-14.2%"},
      {"smiles": "CCCCN(CC)C(=O)c1ccccc1Oc1ccccc1", "inhibition": "4.41%"},
      {"smiles": "Cc1cc(NC(=O)CSC2=NS(=O)(=O)c3cc(Cl)ccc3N2)no1", "inhibition": "6.86%"},
      {"smiles": "O=C(O)c1ccccc1NC(=S)NC(NC(=O)c1ccccc1[N+](=O)[O-])C(Cl)(Cl)Cl", "note": "(configuration not stated)", "inhibition": "-0.92%"},
      {"smiles": "CC(=O)N(O)CCCCCNC(=O)CCC(=O)N(O)CCCCCNC(=O)CCC(=O)N(O)CCCCCNC(=O)CCC(=O)O", "inhibition": "2.24%"},
      {"smiles": "Cc1cc(C)c(S(=O)(=O)N2CCCC2CNC(=O)c2ccc3c(c2)OCO3)c(C)c1", "note": "(configuration not stated)", "inhibition": "1.64%"},
      {"smiles": "O=c1ccc2c(-c3ccccc3S(=O)(=O)O)c3ccc(O)c(O)c3oc-2c1O", "inhibition": "24.5% (active)"},
      {"smiles": "O=C(Nc1ccc(Br)c2cccnc12)c1ccc(Cn2cc([N+](=O)[O-])cn2)o1", "inhibition": "-5.7%"},
      {"smiles": "COc1ccc2[nH]c3c(c2c1)CCN1C(=O)C(CC(=O)NCCc2ccccn2)C[C@H](C(=O)N2CCOCC2)[C@@]31C", "note": "(some centres not stated)", "inhibition": "2.62%"},
      {"smiles": "CCOc1ncccc1C(=O)N(CC)CC(=O)Nc1ccc(NC(C)=O)cc1", "inhibition": "-12.8%"},
      {"smiles": "Cc1ccc(C(=O)OCC(=O)N2CC(C)CC(C)C2)cc1S(=O)(=O)N1CCCCC1", "note": "(configuration not stated)", "inhibition": "11%"},
      {"smiles": "COc1cc(NC(=O)c2ccc(CNc3c(N4CCCC4)c(=O)c3=O)cc2)cc(OC)c1OC", "inhibition": "-11.7%"},
      {"smiles": "Cc1ccc(S(=O)(=O)C2(S(=O)(=O)c3ccc(C)cc3)CCCC2)cc1", "inhibition": "-9.41%"},
      {"smiles": "Cc1cc(C)cc(NC(=O)CSCc2cnn(-c3ccccc3)c2-n2cccc2)c1", "inhibition": "3.55%"},
      {"smiles": "CCSc1nc2sc3c(c2c(=O)n1-c1ccc(C)cc1)CCN(C)C3", "inhibition": "-7.48%"},
      {"smiles": "Nc1nonc1-n1nnc(C(=O)N/N=C/c2cc(Br)ccc2O)c1CSC1=NCCS1", "inhibition": "-4.39%"},
      {"smiles": "CCOc1cc(S(=O)(=O)NCc2ccc3c(c2)OCO3)ccc1F", "inhibition": "18.6%"},
      {"smiles": "Cc1ccc(C(=O)NCC(=O)NC2CC2)cc1", "inhibition": "4.21%"},
      {"smiles": "O=c1[nH]n2c(=O)c3c([nH]c2c1N=Nc1ccccc1)CCC3", "inhibition": "17%"},
      {"smiles": "CCCS(=O)(=O)N1CCN(C(=O)c2cccs2)CC1", "inhibition": "-3.26%"},
      {"smiles": "COc1cc(CCC(=O)Nc2ccncc2Cl)cc(OC)c1OC", "inhibition": "6.7%"},
      {"smiles": "CCCC1NC(=O)NC(C)=C1C(=O)OCC", "note": "(configuration not stated)", "inhibition": "-17.2%"},
      {"smiles": "CCC(C(=O)OC)n1cnc2scc(-c3ccc(C)cc3)c2c1=O", "note": "(configuration not stated)", "inhibition": "18%"},
      {"smiles": "Cc1cc(NC(=O)CCN2CCN(Cc3ccccc3)CC2)ccc1Br", "inhibition": "-5.24%"},
      {"smiles": "COCCn1c(SCC(=O)Nc2cc(Cl)ccc2OC)nc2c(c1=O)SC(C)C2", "note": "(configuration not stated)", "inhibition": "-31.9%"},
      {"smiles": "CC(=O)c1cccc(OCc2cc(C(=O)NC(C)Cc3cccnc3)no2)c1", "note": "(configuration not stated)", "inhibition": "-3.71%"},
      {"smiles": "COc1ccc(S(=O)(=O)N2CCOC2CNC(=O)C(=O)NCc2ccc(F)cc2)cc1", "note": "(configuration not stated)", "inhibition": "7.37%"}
    ]}
  ]
}
